A number with no mark means an inactive call. The source made the active and inactive calls.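 The calls were made as follows: active = at least 20% inhibition of 6-phosphogluconate dehydrogenase activity; inactive = the rest.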
The compounds below were run against 6-phosphogluconate dehydrogenase, decarboxylating (Homo sapiens) (UniProt P52209) (assay: 6PGD enzyme inhibitors, primary screen, biochemical, human, recombinant enzyme, NADPH absorbance (AID 1159550)). Details: recombinant 6PGD, NADPH absorbance 341 nm; at 10 µM; active compounds read high.
Chain of 6-phosphogluconate dehydrogenase, decarboxylating (Homo sapiens) (P52209 whole entry, looked up): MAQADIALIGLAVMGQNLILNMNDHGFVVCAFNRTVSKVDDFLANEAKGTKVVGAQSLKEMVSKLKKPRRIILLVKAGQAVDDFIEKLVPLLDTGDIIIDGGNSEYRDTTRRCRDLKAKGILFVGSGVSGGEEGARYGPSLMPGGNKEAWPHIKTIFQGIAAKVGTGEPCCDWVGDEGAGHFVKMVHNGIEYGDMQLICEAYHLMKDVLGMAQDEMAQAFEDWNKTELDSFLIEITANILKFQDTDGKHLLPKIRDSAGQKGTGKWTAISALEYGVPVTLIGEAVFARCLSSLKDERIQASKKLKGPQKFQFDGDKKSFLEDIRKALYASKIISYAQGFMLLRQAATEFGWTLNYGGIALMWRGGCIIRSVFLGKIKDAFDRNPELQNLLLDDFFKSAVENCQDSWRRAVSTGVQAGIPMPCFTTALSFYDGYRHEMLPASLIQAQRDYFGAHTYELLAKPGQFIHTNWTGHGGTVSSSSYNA

In order of falling inhibition:
1. C=C1C(=O)OC2C[C@]3(C)[C@H](C(C)=CC[C@@H]3O)[C@@H](O)C12 (some centres undefined)  18.1%
2. CC(C)c1c(O)ccc2c1CCC1[C@@](C)(C(=O)O)CCC[C@]21C (some centres undefined)  17.5%
3. CC1(C)CC2C1CC[C@]1(CBr)CCC3C(CC(=O)O)C(=O)O[C@@]32C1 (some centres undefined)  14.7%
4. CC(C)CC(NC(=O)C1CCCN1C(=O)C(N)C(C)C)C(=O)O (centres undefined)  14%
5. CC(=O)O[C@H]1C[C@@H](OC(C)=O)C(C)(C)[C@@H]2C[C@@H](O)[C@@]3(C)[C@H](CC[C@]4(C)[C@@H](c5ccoc5)OC(=O)[C@H]5O[C@@]534)[C@@]12C  13.5%
6. CC(=O)O[C@@H]1CC2C(C)(C)[C@H](O)C[C@H](O)[C@]2(C)C2CC[C@@]3(C)C(=CC(=O)O[C@H]3c3ccoc3)[C@@]21C (some centres undefined)  13.2%
7. COC(=O)C(O)[C@H]1C(C)(C)[C@@H](OC(C)=O)[C@@H]2CC3=C4CC(=O)O[C@@H](c5ccoc5)[C@]4(C)CCC3[C@@]1(C)C2=O (some centres undefined)  12.8%
8. CC(C)CCCC(C)C1CCC2C3C(=O)C=C4C[C@@H](O)CCC4(C)C3CCC12C (some centres undefined)  12.2%
9. COc1ccc(C(C)C(=O)c2ccc(O)cc2O)cc1 (centres undefined)  10.6%
10. CC1(C)S[C@H]2[C@@H](NC(=O)[C@H](NC(=O)N3CCNC3=O)c3ccccc3)C(=O)N2[C@@H]1C(=O)O  10.5%
11. CC(=O)O[C@H]1CC[C@]2(C)C(C[C@@H](OC(C)=O)[C@]3(C)C4=CC(=O)OC(c5ccoc5)[C@@]4(C)CCC23)C1(C)C (some centres undefined)  5.97%
12. C[C@@H]1O[C@@H](O[C@H]2[C@H](O[C@H]3CC[C@@]4(C)[C@@H](CC[C@]5(C)[C@@H]4CC=C4[C@@H]6CC(C)(C)CC[C@]6(C(=O)O[C@@H]6O[C@H](CO[C@@H]7O[C@H](CO)[C@@H](O[C@@H]8O[C@@H](C)[C@H](O)[C@@H](O)[C@H]8O)[C@H](O)[C@H]7O)[C@@H](O)[C@H](O)[C@H]6O)CC[C@]45C)[C@]3(C)CO)OC[C@H](O)[C@@H]2O)[C@H](O)[C@H](O)[C@H]1O  5.65%
13. CC(=O)OC1CC[C@@]2(C)C(CC[C@H]3[C@@H]4CC=C(C(C)=O)[C@@]4(C)C(=O)C[C@@H]32)C1 (some centres undefined)  4.79%
14. Cc1cc(=O)c2c(O)c3c(cc2o1)OCC(C)CC3 (centres undefined)  4.57%
15. COC1=CC(=O)C(O)=C/C1=C/C=C/c1ccccc1  4.47%
16. CC(C)C(N)C(=O)NC(Cc1c[nH]c2ccccc12)C(=O)O (centres undefined)  4.18%
17. C[C@H](CCC(=O)O)[C@H]1CC[C@H]2[C@@H]3C=C[C@@H]4C[C@H](O)CC[C@]4(C)[C@H]3CC[C@]12C  3.87%
18. CC(=O)Oc1ccc2c(c1)CCC1C2CCC2(C)C(OC(C)=O)CCC12 (centres undefined)  3.64%
19. C=CC(C1=CC(=O)C(OC)=C(OC)C1=O)c1ccccc1 (centres undefined)  3.55%
20. COc1ccc(-c2c(O)c3c(OC)c4c(cc3oc2=O)OC(C)(C)CC4)cc1  1.85%
21. CC1(C)Oc2ccc3ccc(=O)oc3c2C[C@H]1O  1.49%
22. CC(=O)O[C@H]1C[C@@H](O)C(C)(C)[C@@H]2C[C@@H](OC(C)=O)[C@]3(C)[C@H](CC[C@@]4(C)[C@@H](c5ccoc5)OC(=O)[C@H]5O[C@@]534)[C@@]12C  1.48%
23. COC(=O)[C@H](O)[C@H]1C(C)(C)C(=O)[C@@H]2C[C@]3(O)[C@@H]4CC(=O)O[C@@H](c5ccoc5)[C@]4(C)CC[C@@H]3[C@@]1(C)C2=O  1.04%
24. CC(=O)OC(C)(CCC=C(C)C)C1CC=C(C)CC1 (centres undefined)  0.603%
25. Nc1ccccn1  -0.139%
26. C[C@H](C[C@@H](O)[C@@H]1OC1(C)C)[C@@H]1CC[C@]2(C)C3=CC[C@H]4C(C)(C)C(=O)CC[C@]4(C)[C@H]3CC[C@@]12C  -0.309%
27. CC(C)(O)[C@@H]1Cc2cc3ccc(=O)oc3cc2O1  -0.979%
28. CCCc1occc(=O)c1/C=C/O  -1.45%
29. COC(=O)C[C@H]1C(C)(C)C(=O)[C@@H]2CC3=C4CC(=O)O[C@@H](c5ccoc5)[C@]4(C)CC[C@@H]3C1(C)C2=O  -2.15%
30. COc1ccc(C2COc3c(ccc(O)c3OC)C2)c(OC)c1O (centres undefined)  -5.05%
31. CC(C)=CCc1c(O)cc(C)oc1=O  -5.39%
32. NC[C@@H]1OC(O[C@@H]2[C@@H](O)[C@H](O[C@H]3[C@@H](O)[C@H](N)C[C@H](N)[C@H]3O[C@H]3O[C@H](CN)[C@H](O)[C@H](O)[C@H]3N)O[C@@H]2CO)[C@H](N)[C@@H](O)[C@H]1O (some centres undefined)  -6.73%
33. CC(C)CCCCCOC(=O)COc1ccc(Cl)cc1Cl  -8.81%
34. CC12CCC3c4ccc(OC(=O)c5ccccc5)cc4CCC3C1CCC2=O (centres undefined)  -9.5%
35. CC(=O)NC(Cc1c[nH]c2ccccc12)C(N)=O (centres undefined)  -11.6%
36. NC(=O)c1cc[n+](CC2=C(C(=O)O)N3C(=O)[C@H](NC(=O)C(c4ccccc4)S(=O)(=O)[O-])[C@@H]3SC2)cc1 (some centres undefined)  -12%
37. CC1=CC(=O)C2C(C)(C)CCCC2(C)C1(O)CCc1ccoc1 (centres undefined)  -22.2%
38. CC1OC(OC2C(O)COC(OC3C(C)OC(OC4C(OC(=O)C56CCC(C)(C)CC5C5=CCC7C8(C)CCC(OC9OC(CO)C(O)C(O)C9O)C(C)(C)C8CCC7(C)C5(C)CC6O)OCC(O)C4O)C(O)C3O)C2O)C(O)C(O)C1O (centres undefined)  -33.1%

In the case of O=c1c(O)cc([C@H]2Oc3cc(O)cc(O)c3C[C@H]2O)cc2c([C@H]3Oc4cc(O)cc(O)c4C[C@H]3O)cc(O)c(O)c12, the inhibition is reported as 31.2% (active).

Reference: PubChem BioAssay
